# Only some compounds are listed: those with a hit (about 28% of all), similar ones and a draw of the others.
# CYP2C19 activ: human CYP2C19 activators, primary screen, biochemical, luminescence; AID 1025, 2008; recombinant CYP2C19, luciferin-H EGE luminescence; active compounds read high; 0 = fully inhibited enzyme, 1 = untreated enzyme; 96,000 tested, under 10 active; activation factor at 5 µM;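 active = activation factor of at least 2 at 5 µM in the primary screen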;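 note: 0 = wells with 2.5 mM tranylcypromine and 1 = vehicle-only wells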
# Target sequence (P33261 whole entry, looked up): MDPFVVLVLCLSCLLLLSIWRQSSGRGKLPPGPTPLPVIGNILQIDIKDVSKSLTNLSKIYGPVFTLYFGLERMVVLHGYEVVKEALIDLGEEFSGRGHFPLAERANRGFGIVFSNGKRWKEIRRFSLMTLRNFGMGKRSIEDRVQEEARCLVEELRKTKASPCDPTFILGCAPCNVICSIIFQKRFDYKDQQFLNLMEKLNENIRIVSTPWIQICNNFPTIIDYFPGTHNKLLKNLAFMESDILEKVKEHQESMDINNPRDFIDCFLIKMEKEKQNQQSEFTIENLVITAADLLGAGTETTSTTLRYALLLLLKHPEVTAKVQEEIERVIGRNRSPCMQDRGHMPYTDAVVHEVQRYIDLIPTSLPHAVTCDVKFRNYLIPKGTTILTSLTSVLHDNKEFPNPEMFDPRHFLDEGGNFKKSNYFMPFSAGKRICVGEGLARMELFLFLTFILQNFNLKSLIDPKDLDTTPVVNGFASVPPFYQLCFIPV
# CYP2C9 inhib: blockers of cytochrome P450 2C9 activity – biochemical, luminescence, ADME assay, primary screen. CYP2C9 Supersomes, luciferin-H conversion. inhibition, % at 5 µM. 96,000 compounds, 20% hits. AID 777, 2007;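 active = blocking of liver enzyme CYP2C9 beyond about 50% at 5 µM, limit read from the data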
# CYP2C19 inh: blockers of cytochrome P450 2C19 activity – biochemical, luminescence, ADME assay, primary screen; inhibition, % at 5 µM; 96,000 compounds, 21% hits; AID 778, 2007; CYP2C19 Supersomes, luciferin-H EGE luminescence, 30 min;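 active = CYP2C19 inhibition above a set limit at 5 µM in the primary screen, cut at about 50% in these data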;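 note: plate controls were negative control wells for no effect and 2.5 mM tranylcypromine positive control for full effect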
# Pyk2 oligo antag: antagonists of Pyk2 self-association, primary screen, Q293 cells, FERM NanoBiT luminescence, HTS. Protein-tyrosine kinase 2-beta (Homo sapiens), Q14289. active compounds read low. z-score (the deposit names both 25 µM and 10 µM). 99,000 compounds, 0.83% hits. AID 1347419, 2020;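 active = Z-score of -3 or lower, scaled per plate to the spread of control and sample wells; inactive = z-score above -3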;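 note: negative z-score means lost luminescence so less FERM oligomerization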
# CYP2C9 activ: human CYP2C9 activators, primary screen, biochemical, luminescence | recombinant CYP2C9, luciferin-H conversion; active compounds read high; factor 1 = untreated enzyme, 0 = blocked | Cytochrome P450 2C9 (Homo sapiens), P11712 | 96,000 compounds, 1.4% hits | activation factor at 5 µM;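 active = activation factor of 2 or more for CYP2C9 at a 5 µM dose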;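 note: 0 = sulfaphenazole-blocked wells and 1 = vehicle-only wells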
# * = called active by the depositor; x = no result shown.
SMILES,CYP2C19 activ,CYP2C9 inhib,CYP2C19 inh,Pyk2 oligo antag,CYP2C9 activ
CCOc1ccccc1NC(=O)CSc1nnnn1-c1ccccc1,0.6,21,40,-1.3,0.8
COc1ccc(-c2cc(C(F)(F)F)n3ncc(C(=O)NCC4CCCO4)c3n2)cc1 (stereo not drawn),0.8,44,20,0.65,0.6
O=C(OCC(=O)N1CCc2ccccc21)c1ccccc1,0.8,6,25,0.35,0.9
O=c1[nH]c2ccc(S(=O)(=O)N3CCN(c4ccccc4)CC3)cc2[nH]c1=O,0.6,13,38,0.2,0.9
CC1CCN(C(=O)CSc2nnc(-c3ccc(S(=O)(=O)N4CCOCC4)cc3)n2C)CC1,x,x,x,-0.38,x
O=C1[C@@H]2[C@H](C(=O)N1Cc1cccnc1)[C@H]1C=C[C@@H]2C1,0.9,15,10,1,0.8
CCCCn1nc(NC(=O)c2cccs2)c2cc3cc(OC)ccc3nc21,0.8,64*,17,-3*,0.4
COc1ccc(Cl)cc1S(=O)(=O)n1cnc2ccccc21,0.2,31,78*,0.86,0.7
CC(C)n1nnnc1SCC(=O)c1ccc2c(c1)OCCO2,0.4,4,63*,0.07,1
Cc1ccccc1-c1nnc(SCC(=O)Nc2ccc(Cl)cc2)n1N,0.5,70*,54*,-2.9,0.3
O=C(NCc1cccs1)C1CCCN(S(=O)(=O)c2cccs2)C1 (stereo not drawn),0.8,72*,22,0.73,0.3
O=S(=O)(Nc1ccc2c(c1)OCCO2)c1ccc2oc3ccccc3c2c1,0,98*,100*,-1.6,0
Cc1cc(N2CCN(C(=O)c3ccco3)CC2)n2ncnc2n1,x,x,x,1.3,x
CCC(Sc1nc(-c2ccccc2)c(C#N)c(=O)[nH]1)C(=O)Nc1cc(C)on1 (stereo not drawn),1.1,83*,-6,-1.7,0.2
CCOC(=O)CC(=O)Nc1nc2ccccc2s1,0.7,18,28,0.29,0.8
N#Cc1cccc(Cn2nnc(-c3ccccc3)n2)c1,0.3,37,69*,-1.6,0.6
O=Cc1ccc(Sc2nnc(-c3ccccc3)o2)c([N+](=O)[O-])c1,0.7,13,27,0.57,0.9
Cc1[nH]nc2c1C(c1ccc3c(c1)OCO3)C(C#N)=C(N)O2 (stereo not drawn),0.4,57*,60*,1.8,0.4
CC(/C=N/n1cnnc1)=C\c1ccco1,x,x,x,0.29,x
O=C(CSc1n[nH]c(-c2ccccc2)n1)c1ccc(O)c(O)c1,0.4,56*,64*,-0.67,0.4
Cc1ccc(NC(=O)CCc2ccc(S(=O)(=O)N3CCOCC3)cc2)c(C)c1,0.5,65*,51*,-0.03,0.3
COc1cc(OC)cc(C(=O)NCCN2CCOCC2)c1,1,-15,2,0.22,1.2
COc1ccc(S(=O)(=O)c2ccc(OC)cc2)cc1,0,-34,99*,-1.6,1.3
Cn1c(CCCCCN)nc2ccccc21,0.8,63*,23,-0.09,0.4
CCc1nnc(NC(=O)c2ccc(-c3cccc(C(F)(F)F)c3)o2)s1,0.7,7,34,-0.53,0.9
SMILES,CYP2C19 activ,CYP2C9 inhib,CYP2C19 inh,Pyk2 oligo antag,CYP2C9 activ
Cc1cc(=O)n2nc(N3CCCC(C(=O)NCc4ccc5c(c4)OCO5)C3)sc2n1 (stereo not drawn),0.7,22,33,1.5,0.8
Cc1ccc(S(=O)(=O)NCCN=C(CN2CCCC2)NS(=O)(=O)c2ccc(C)cc2)cc1,0.7,97*,26,-0.59,0
C=C(C)CSc1nc(N)cc(=O)[nH]1,1,-1,4,0.01,1
COC(=O)c1cn(C(=O)c2cccs2)c2ccccc12,0.6,59*,41,-0.44,0.4
CCOc1cccc(-c2nnc(SCC(=O)Nc3cc(OC)cc(OC)c3)n2N)c1,1,7,1,0.4,0.9
CCC(C)C(NC(=O)C(C)NC(=O)CNC(=O)CNC(=O)OCc1ccccc1)C(=O)OC (stereo not drawn),x,x,x,1.4,x
Cc1ccc2c(c1)c(-c1ccccc1)nc1nncn12,0.8,3,16,x,1
Cc1ccc2[nH]c(-c3ccccc3)c(CN3CCOCC3)c(=O)c2c1,1,-16,2,0.85,1.2
COCCn1c(SCc2nc3ccccc3s2)nc2ccccc21,0,86*,100*,-0.36,0.1
FC(F)(F)c1nc2ccccc2n2c(-c3ccc(Cl)cc3Cl)nnc12,0.7,3,26,-0.02,1
C=CCNc1cc(C(F)(F)F)nc(-c2ccccn2)n1,1,10,-3,0.51,0.9
CC(=O)c1c(COC(=O)c2ccccc2)nc2ccccc2[n+]1[O-],0.3,33,73*,0.64,0.7
O=C(O)c1ccc(NC(CSCc2ccc(F)cc2)C(=O)O)c([N+](=O)[O-])c1 (stereo not drawn),1.1,90*,-14,-0.91,0.1
CCC(C(=O)N1CCc2ccccc2C1)n1nc(C)n2c(cc3occc32)c1=O (stereo not drawn),0.3,69*,68*,-1,0.3
COc1ccc(-c2nc(C#N)c(N3CCc4ccccc4C3)o2)cc1OC,0.4,23,55*,-1.2,0.8
Cn1c(=O)n(C)c2cc(S(=O)(=O)NCCc3ccccc3)ccc21,0.6,5,35,1.3,0.9
Nn1c(SC/C=C/c2ccccc2)nnc1-c1ccncc1,0.5,11,54*,x,0.9
CCC(=O)Nc1ccc(N2CCC(C)CC2)cc1,x,x,x,-0.38,x
CCCCCOC(=O)CSc1nnc(-c2ccccc2)c(=O)[nH]1,0.8,60*,24,1.8,0.4
COc1ccc(NC(=O)C(=O)N2N=C(C(C)C)CC2(O)C(F)(F)F)cc1 (stereo not drawn),1,-6,-4,0.28,1.1
O=C(c1csc2c1CCCC2)N1CCCCC1,0.5,-38,52*,0.22,1.4
COc1ccc(N=CC2=C(O)c3ccccc3C2=O)c(OC)c1,0.2,13,78*,-1.4,0.9
Cc1cc(=O)n2nc(-c3ccccc3)sc2c1C#N,1.1,-18,-12,-0.3,1.2
O=C(c1ccccc1-c1nc(-c2ccc(Cl)cc2)no1)N1CCCC1,0.6,78*,43,-0.77,0.2
